Screening results deposited in PubChem by National Center for Advancing Translational Sciences (NCATS).
Compounds with a hit are over-represented: about 9.2% of the library has one in this group of screens.
Rab9 promoter act: qHTS Assay for Rab9 Promoter Activators; Huh7 Rab9 promoter-luciferase reporter, luminescence, 24 h; Potency, µM (series often up to 9.22 µM), most hits filed as activators; actives 2.8% (n = 320,000); AID 485297, 2010; further: nearly all actives have a fitted effect of over 60% in size
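Huh7 reporter line, Rab9 promoter upstream of luciferase. Compound exposure 24 h at 37 °C in reduced-serum medium with 10% FBS. Read-out: luminescence.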
FLuc counter: qHTS profiling assay for firefly luciferase inhibitor/activator using purifed enzyme and Km concentrations of substrates (counterscreen for miR-21 project) | Luciferin 4-monooxygenase (Photinus pyralis), P08659 | purified FLuc, Km substrates, luminescence inhibition | Potency, µM (doses to about 57.5 µM), hits mostly inhibitors | actives 6.9% (n = 360,000) | AID 588342, 2011; further: nearly all actives have a fitted effect of over 55% in size
Target sequence (P08659 whole entry, looked up): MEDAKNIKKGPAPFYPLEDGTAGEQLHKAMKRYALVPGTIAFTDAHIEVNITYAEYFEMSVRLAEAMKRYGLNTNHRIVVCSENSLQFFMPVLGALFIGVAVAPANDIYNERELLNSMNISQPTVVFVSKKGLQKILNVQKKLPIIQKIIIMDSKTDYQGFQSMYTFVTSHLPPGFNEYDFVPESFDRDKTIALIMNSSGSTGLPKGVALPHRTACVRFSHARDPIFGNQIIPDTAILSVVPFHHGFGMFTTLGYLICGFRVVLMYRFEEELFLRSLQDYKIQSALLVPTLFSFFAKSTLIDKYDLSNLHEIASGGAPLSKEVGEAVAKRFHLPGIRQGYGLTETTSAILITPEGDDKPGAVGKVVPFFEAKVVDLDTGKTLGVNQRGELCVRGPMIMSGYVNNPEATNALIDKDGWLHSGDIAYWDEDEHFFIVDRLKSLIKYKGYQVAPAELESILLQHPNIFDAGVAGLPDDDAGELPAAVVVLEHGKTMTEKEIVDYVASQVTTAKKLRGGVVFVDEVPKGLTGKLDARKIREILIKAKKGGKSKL
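Purified P. pyralis luciferase (10nM final) with 10uM D-luciferin and 10uM ATP (Km levels) in 50mM Tris acetate pH 7.5, 10mM Mg acetate, 0.01% Tween-20, 0.05% BSA; qHTS 6-point titration, ~60 µM downward; luminescence read.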
SMN2 splice enh: qHTS Assay for Enhancers of SMN2 Splice Variant Expression; HEK293 SMN2-luciferase splicing reporter, luminescence, 30-36 h; Potency, µM (top dose mostly 46.1 µM), actives largely listed as activators; actives 2.8% (n = 210,000); AID 1458, 2008; further: nearly all actives have a fitted effect of over 55% in size
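HEK293 cells carry an SMN2 […]–luciferase reporter in which exon 7 inclusion puts luciferase in frame. Cells were plated 10-12 h before compound addition, then incubated 30-36 h at 37C. ONE-Glo luminescence was read; sodium butyrate at 4.5 mM final served as control.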
ELG1 repair inh: qHTS screen for small molecules that inhibit ELG1-dependent DNA repair in human embryonic kidney (HEK293T) cells expressing luciferase-tagged ELG1. HEK293T ELG1-luciferase reporter, luminescence, 16 h; DNA damage induced by 5-fluorouridine. Potency, µM (top dose mostly 46.1 µM), usual class: inhibitors. actives 2.3% (n = 330,000). AID 504467, 2011; further: nearly all actives have a fitted effect of over 55% in size
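Quantitative HTS, concentration-response format. 2,000 cells/well co-treated with 5-fluorouridine and compound, 16 hr in 5% CO2 at 37 °C; ONE-Glo luminescence read after 30 min.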
NPC1 promoter act: qHTS Assay for NPC1 Promoter Activators. Huh7 NPC1 promoter luciferase reporter, 24 h. Potency, µM (top dose mostly 9.22 µM), most hits filed as activators. actives 2.4% (n = 320,000); further: nearly all actives have a fitted effect of over 60% in size
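In 1536-well qHTS, Huh7 cells harboring an NPC1 promoter–luciferase construct received compound for 24 h; activation was quantified by luminescence following luciferase reagent addition.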
ELG1 genotoxic: qHTS screen for small molecules that induce genotoxicity in human embryonic kidney (HEK293T) cells expressing luciferase-tagged ELG1; HEK293T ELG1-luciferase reporter, luminescence, 16 h; Potency, µM (series often up to 46 µM), hits mostly activators; actives 1.3% (n = 330,000); AID 504466, 2011; further: nearly all actives have a fitted effect of over 60% in size
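DMSO vehicle served as control against compound-treated ELG1-luciferase HEK293T cells; exposure lasted 16 hr at 37 °C and 5% CO2, followed by ONE-Glo luminescence detection after 30 min.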
A number is an active result; - = inactive; ? = inconclusive; . = not tested or not shown; [ ] = remark or other dose. The call rests on the fitted dose curve; in most records, active means well fitted curve in the direction sought with a large enough effect; inconclusive means small, poorly fitted or top-dose-only effect, or another doubt; inactive means no such curve, though single readings can be large; an effect the other way counts as inactive or inconclusive.

SMILES	Rab9 promoter act	FLuc counter	SMN2 splice enh	ELG1 repair inh	NPC1 promoter act	ELG1 genotoxic
N#Cc1cccc(NC(=O)COC(=O)c2ccc[n+]([O-])c2)c1	.	.	.	-	.	-
O=C(/C=C/c1cccs1)N1CCc2ccccc21	4µM	0.48µM	2.8µM	?	4µM	1.8µM
COc1ccc(-c2ccc3oc(-c4ccsc4)c(-c4ccc(Br)nc4)c3c2)cc1	.	.	.	?	.	-
COc1ccc2c(c1[N+](=O)[O-])CCC/C2=N/OC(=O)c1cccc2ccccc12	-	-	-	-	-	-
CCOC(=O)C1=C(c2ccccc2)NC(SCC(=O)NC2CCCCC2)=C(C#N)C1c1ccco1 (stereo not given)	-	-	-	18.4µM	-	-
CCCCOc1ccc(S(=O)(=O)Nc2cccc(-c3ccc(N4CCOCC4)nn3)c2)cc1	.	13.5µM	.	.	.	.
CCN1C(=O)c2cccc3c(NC(=O)c4ccc(OC)c(OC)c4)ccc1c23	-	-	.	?	-	14.6µM
O=c1oc2ccccc2cc1NCc1ccccc1O	-	15µM	-	?	-	?
CCCc1ccc(OCC(=O)Nc2sc3c(c2C(=O)OCC)CCC(C(C)(C)C)C3)cc1 (stereo not given)	.	-	-	.	.	.
Cc1cc(N/N=C/c2ccccc2[N+](=O)[O-])nc(-n2nc(C)cc2C)n1	-	?	.	13µM	-	-
CC(=O)c1c(C)[nH]c(C(=O)NCCc2ccc(Cl)cc2)c1C	-	-	-	-	-	-
COc1ccccc1-c1ccc(SCc2ccc(C)cc2)nn1	-	15µM	-	?	-	-
Cc1ccc(Nc2nc(N)nc(CSC(=S)N3CCOCC3)n2)cc1	?	15µM	?	?	2.8µM	?
Cc1cccc(NC(=O)c2ccc(-n3cnc4cccnc43)cc2)c1C	.	-	.	.	.	.
CCCCn1c(SCC(=O)c2ccc3c(c2)NC(=O)CO3)nc2cc(S(N)(=O)=O)ccc21	-	-	-	16µM	-	-
COc1cc2c(C#N)c(N3CCCCC3)nc(N)c2c(N)n1	-	4.78µM	-	?	-	?
C[C@@]12CCC(=O)C=C1CC[C@H]1C2[C@@H](O)C[C@]2(C)[C@@H]1CC[C@@]2(O)C(=O)CO (stereo not given in full)	.	.	-[9.22 µM]	.	.	.
CN(C(=O)c1ccncc1)C1CCCCC1	-	-	.	-	-	-
C=CCNC(=O)c1cc([N+](=O)[O-])cc2c(=O)[nH]c(Nc3ccc(Cl)c(Cl)c3)nc12	.	.	-	.	.	.
CCCCN1CC(c2nc3ccccc3n2CCCCOc2c(C)cccc2C)CC1=O (stereo not given)	.	-	.	.	.	.
Cc1c(-c2nc(-c3ccccc3)no2)nnn1-c1ccc(F)c(Cl)c1	.	-	.	.	.	.
Oc1cccc(/C=N/N2CCCCC2)c1O	-	9.5µM	.	?	-	?
CCOc1ccc(N=c2oc3cc(O)ccc3cc2C(=O)NCC2CCCO2)cc1 (stereo not given)	-	-	-	2.1µM	-	-
O=C(N/N=C/c1c[nH]c2ccccc12)c1ccc(Cl)cc1	?	7.6µM	.	?	?	-
O=C(/C=C/c1c(C(=O)O)[nH]c2cc(Cl)cc(Cl)c12)Nc1ccccc1	.	.	-	.	.	.
SMILES	Rab9 promoter act	FLuc counter	SMN2 splice enh	ELG1 repair inh	NPC1 promoter act	ELG1 genotoxic
O=c1oc2ccccc2cc1O	.	.	-	.	.	.
Cc1cccn2c(=O)c(C(=O)NCc3ccc(F)cc3)c(O)nc12	.	-	-	.	.	.
COc1ccc(CCN2CC(C(=O)NC3CCCCC3)CC2=O)cc1OC (stereo not given)	-	-	-	-	-	-
COc1cccc(N=c2oc3ccc(OC)cc3cc2-c2nc3ccccc3[nH]2)c1	.	19µM	?	.	.	.
Cc1ccc(OCc2nc(-c3ccccn3)no2)cc1	1.4µM	4.8µM	8.9µM	?	1.1µM	3.7µM
COc1cccc(COC(=O)c2ccc(-c3nnn(Cc4ccccc4)n3)cc2)c1	.	-	-	.	.	.
CCCCCNC(=O)C(C#N)c1nc2ccccc2nc1N1CCCC1 (stereo not given)	-	-	-	-	-	-
